What all share (assay): PBM binding z-score (relative to random genomic background probes); higher = stronger binding; sequences stand for … in GC…GCGATTGACAGCGTAGAATGAAGG
The subject of test [1] is PPARg:RXRa DBDmut IVT, anti-RXR (DBD mutation: RXRa K156A/R161A, NR concentration 270 nM, RXRa partner concentration 90 nM). Summed up:
(§1)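 Each nuclear receptor dimer, without ligand, was incubated for 1 h on custom Agilent 4×180K protein-binding microarrays. Binding was detected with antibodies against each partner (one per run), and scanned fluorescence was regression-normalized. The binding z-scores are referenced to random human genomic background probes.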

Test [2] relates to PPARg:RXRa IVT, anti-PPARg (NR concentration 270 nM, RXRa partner concentration 90 nM). Summed up: as §1
Test [3] relates to PPARg DBDmut:RXRa IVT, anti-PPARg (DBD mutation: PPARg1 K132A/R137A, NR concentration 270 nM, RXRa partner concentration 90 nM). Summed up:
as §1

Test [4] concerns PPARg DBDmut IVT, anti-PPARg (DBD mutation: PPARg1 K132A/R137A, NR concentration 270 nM). Summed up:
as §1

Test [5] relates to PPARg homodimer (NR concentration 180 nM). An outline of the steps: as §1
In test [6] the test system is PXR:RXRa (NR concentration 270 nM, RXRa partner concentration 90 nM). An outline of the steps: as §1
Test [7] deals with PXR homodimer (NR concentration 270 nM). An outline of the steps: as §1
Test [8] deals with RARa:RXR (NR concentration 270 nM, RXRa partner concentration 90 nM). An outline of the steps:
as §1

Test [9] concerns RARa homodimer (NR concentration 270 nM). Summed up: as §1
In test [10] the test system is RARb:RXRa (NR concentration 270 nM, RXRa partner concentration 90 nM). An outline of the steps:
as §1

Test [11] relates to RARb homodimer (NR concentration 270 nM). An outline of the steps:
as §1

Test [12] has as its system RARg:RXRa (NR concentration 270 nM, RXRa partner concentration 90 nM). Summed up: as §1
Test [13] relates to RARg homodimer (NR concentration 270 nM). Summed up: as §1
In test [14] the test system is RXRa DBDmut IVT, anti-RXR (DBD mutation: RXRa K156A/R161A, NR concentration 90 nM). Summed up:
as §1

Test [15] has as its system RXRa homodimer (NR concentration 180 nM). An outline of the steps:
as §1

For test [16], the system named is THRa:RXRa (NR concentration 90 nM, RXRa partner concentration 90 nM). Summed up:
as §1

Test [17] concerns THRa homodimer (NR concentration 90 nM). An outline of the steps: as §1
In test [18] the test system is VDR homodimer (NR concentration 270 nM). An outline of the steps: as §1

For eight sequences, PBM binding z-score results are on record in the supplement of paper PMC6555819.

Regarding CGTCCAAGGTCAGAGAGGTCTGTGAATGCCGAGT, the PBM binding z-score in test [1] is 2.15; in [2], 2.25; in test [3] it was -0.507; in [4] it was -0.56; in test [5], 2.09; in test [6] it was 2.96. The PBM binding z-score in test [7] is 1.23; in [8] it was 3.24; in [9] it was 0.529; in test [10], 4.49; in [11], 3.99; in test [12] it was 4.61. Besides, the PBM binding z-score turned out to be 5.25 in test [13]; 2.64 in [14]; 3.4 in test [15]; 3.38 in test [16]; 1.64 in test [17]; 1.65 in test [18].
Consider CCTTACGGGTCACTGACAAGTTATAGCATTTGGA, for which the PBM binding z-score in test [1] turned out to be 3.61; in test [2], 3.76; in [3] it was 0.661; in [4], 0.743; in [5], 2.03; in test [6] it was 2.77. Besides, the PBM binding z-score is -0.0294 in test [7]; 3.98 in [8]; 1.19 in [9]; 3.81 in test [10]; 2.62 in test [11]; 4.86 in test [12]. The PBM binding z-score in [13] is 4.71; in test [14] it was 1.85; in test [15], 5.12; in test [16] it was 2.29; in test [17], 0.165; in [18], 0.93.
ATACCAAGGTGATCGTGAGGTCGTCGATACTAAC: the PBM binding z-score in [1] worked out at 0.722; in [2] it was 1.25; in test [3] it was 0.727; in test [4], 0.964; in test [5] it was 0.798; in test [6], 2.36. The PBM binding z-score in test [7] amounted to 0.524; in test [8], 1.84; in test [9] it was 0.592; in test [10], 1.3; in [11] it was 1.61; in test [12] it was 2.45. For the same sequence, the PBM binding z-score turned out to be 0.868 in test [13]; 0.301 in test [14]; 1.56 in [15]; 3.52 in test [16]; 2.54 in test [17]; 1.95 in [18].
In the case of TCTAGCAGGCCAGAGGGTCACTTAAGAGGTACGG, the PBM binding z-score in test [1] was 0.598; in [2], 0.688; in test [3], -0.762; in test [4], -0.435; in [5] it was 0.442; in test [6] it was 1.35. Moreover, the PBM binding z-score in test [7] is -0.462; in [8] it was 2.27; in [9], -0.441; in test [10] it was 2.19; in [11], 2.71; in test [12], 2.39. Besides, the PBM binding z-score in [13] was 2.2; in [14], 0.154; in test [15] it was 2.36; in [16], 1.53; in test [17], -0.266; in test [18], 0.361.
Take GCTGCGAGGTCAGGTTGGTCAGCTAACGGGTACG: the PBM binding z-score in test [1] is 1.82; in [2], 2.38; in test [3], -0.42; in test [4], -0.641; in test [5], 2.28; in test [6], 3.29. In addition, the PBM binding z-score is 0.452 in [7]; 3.39 in test [8]; 0.367 in test [9]; 4.51 in test [10]; 3.93 in test [11]; 4.9 in test [12]. Also, the PBM binding z-score in test [13] was 5.27; in test [14] it was 3.04; in [15] it was 4.52; in test [16], 3.7; in [17], 2.31; in test [18] it was 2.88.
As for CCTAGCAGGCCAGGGTCACTCAGGCATTTCGCTT, the PBM binding z-score in test [1] was -0.00567; in test [2], 0.705; in [3] it was -1.33; in [4] it was -1.04; in test [5] it was 0.362; in test [6], 2.21. Moreover, the PBM binding z-score in test [7] is -0.351; in [8], 2.78; in [9] it was -0.431; in test [10], 2.47; in test [11], 2.73; in test [12] it was 2.77. In addition, the PBM binding z-score in test [13] is 2.03; in test [14], 0.226; in [15] it was 3.07; in test [16], 2.58; in test [17], 0.878; in [18], 1.07.
In the case of TCTAGTTGGTCAAAGGTTACACACTCGAAATGCG, the PBM binding z-score in test [1] came to 3.09; in [2], 4.81; in test [3], 1.41; in test [4], 2.3; in [5] it was 3.48; in test [6], 3.45. Further, the PBM binding z-score in test [7] came out at 1.04; in [8], 4.79; in [9] it was 2.25; in test [10], 2.88; in test [11], 2.96; in test [12] it was 4.04. Moreover, the PBM binding z-score in test [13] was 2.46; in test [14], 1.54; in [15], 4.59; in test [16] it was 2.37; in [17] it was 1.01; in [18] it was 1.23.
In the case of ATCTCTAGGTAAAGTTAGTTCAGTGAATGCAAAT, the PBM binding z-score in test [1] was determined as 2.54; in test [2], 2.3; in test [3], 1.03; in test [4], 0.811; in test [5], 1.08; in test [6], 1.65. For the same sequence, the PBM binding z-score worked out at 1.25 in [7]; 1.12 in test [8]; 0.947 in [9]; 0.74 in test [10]; 0.802 in test [11]; 0.673 in [12]. Besides, the PBM binding z-score in test [13] amounted to 0.531; in test [14] it was 0.563; in [15] it was 0.331; in test [16], 1.94; in [17], 0.737; in test [18], 1.35.
